Results with a measured potency or affinity are listed apart.
Tests used:
[1] = tested on: Staphylococcus aureus; settings: Concentration 32 ug.mL-1;; ASSAY_TEST Inhibition of Bacterial Growth; detection method Absorption (OD600); MEDIA CAMHB; plate type 384well; NBS; CORNING #3640; time 18 hr
[2] = tested on: Escherichia coli; settings: Concentration 32 ug.mL-1;; ASSAY_TEST Inhibition of Bacterial Growth; detection method Absorption (OD600); MEDIA CAMHB; plate type 384well; NBS; CORNING #3640; time 18 hr

Compound: CSc1ccc(CNC(=O)Cn2nc3c(N4CC(C)CC(C)C4)nccn3c2=O)cc1 (centres undefined)
- Inhibition [1]: 11.21%
- Inhibition [2]: 0.68%

Compound: Cc1ccc(CNC(=O)CSc2nnc3c(=O)n(-c4ccccc4)ccn23)cc1
- Inhibition [1]: 12.76%
- Inhibition [2]: 0.71%

Compound: COc1ccc(-c2cc3c4nn(CC(=O)Nc5cccc(C(C)=O)c5)c(=O)n4ccn3n2)cc1
- Inhibition [1]: -6.93%
- Inhibition [2]: -6.63%

Compound: Cc1nnc2c(S(=O)(=O)N(Cc3cccc(F)c3)c3ccc(C(C)C)cc3)cccn12
- Inhibition [1]: 15.47%
- Inhibition [2]: -0.86%

Compound: Cc1ccc(-n2ccn3c(=O)n(Cc4ccccc4F)nc3c2=O)cc1C
- Inhibition [1]: 8.2%
- Inhibition [2]: -3.66%

Compound: CC(C)c1nnc2c(SCC(=O)Nc3ccccc3F)nc3ccccc3n12
- Inhibition [1]: 10.78%
- Inhibition [2]: -2.22%

Compound: Cc1ccc(NC(=O)CSc2nnc3ccc(C(=O)Nc4cccc(F)c4)cn23)cc1F
- Inhibition [1]: 14.43%
- Inhibition [2]: 0.35%

Compound: CCOc1ccc(C(=O)CSc2nnc3c(=O)n(-c4ccc(OCC)cc4)ccn23)cc1
- Inhibition [1]: 18.9%
- Inhibition [2]: 1.24%

Compound: O=C(Cn1nc2c(N3CCOCC3)nc3ccccc3n2c1=O)NCc1ccccc1Cl
- Inhibition [1]: -2.26%
- Inhibition [2]: -4.63%

Compound: CC(C)CCNC(=O)CSc1nnc2c3cc(-c4ccccc4)nn3ccn12
- Inhibition [1]: 4.29%
- Inhibition [2]: 0.66%

Compound: COc1ccc(NC(=O)Cn2nc3c(SC4CCCCC4)nccn3c2=O)cc1OC
- Inhibition [1]: 4.77%
- Inhibition [2]: -3.78%

Compound: CCOC(=O)c1ccccc1NC(=O)CSc1nc2ccccc2n2c(C(C)C)nnc12
- Inhibition [1]: 6%
- Inhibition [2]: -2.48%

Compound: Cc1nnc2c(=O)n(CC(=O)Nc3ccc(Br)cc3)c3ccccc3n12
- Inhibition [1]: -6.47%
- Inhibition [2]: 5.5%

Compound: Cc1cc2nn(CC(=O)Nc3ccc(F)cc3)c(=O)n2c(Nc2ccccc2C)n1
- Inhibition [1]: 11.27%
- Inhibition [2]: 1.51%

Compound: COc1cc(NC(=O)C(C)Sc2nnc3c(=O)n(-c4cccc(OC)c4)ccn23)cc(OC)c1 (centres undefined)
- Inhibition [1]: -2.41%
- Inhibition [2]: -14.15%

Compound: O=C(Cn1nc2c(Sc3cccc(F)c3)nccn2c1=O)Nc1cccc(C(F)(F)F)c1
- Inhibition [1]: 12.33%
- Inhibition [2]: -0.7%

Compound: CCC(Sc1nnc2c(=O)n(-c3ccc(C)c(C)c3)ccn12)C(=O)Nc1cc(OC)ccc1OC (centres undefined)
- Inhibition [1]: -17.77%
- Inhibition [2]: -11.35%

Compound: CCOc1ccccc1NC(=O)Cn1nc2c(N3CCN(c4ccccc4C)CC3)nccn2c1=O
- Inhibition [1]: -2.13%
- Inhibition [2]: -13.69%

Compound: Cc1nnc2ccc(S(=O)(=O)N(CC(=O)OC(C)(C)C)c3ccc4c(c3)OCO4)cn12
- Inhibition [1]: 2.93%
- Inhibition [2]: -7.09%

Compound: O=C(Cn1nc2ccc(C(=O)NCc3ccccc3)cn2c1=O)Nc1ccc2c(c1)OCO2
- Inhibition [1]: 7.86%
- Inhibition [2]: -0.58%

Compound: CCc1nnc2c(S(=O)(=O)N(Cc3cccc(C)c3)c3ccc(Cl)cc3)cccn12
- Inhibition [1]: 8.39%
- Inhibition [2]: 0.27%

Compound: O=C(NCc1ccccc1)c1ccc2nn(CC(=O)N3CCN(c4ccccc4F)CC3)c(=O)n2c1
- Inhibition [1]: 3.54%
- Inhibition [2]: -3.36%

Compound: CCOc1ccccc1NC(=O)Cn1nc2c(Sc3ccc(C)cc3C)nccn2c1=O
- Inhibition [1]: 2.42%
- Inhibition [2]: 0%

Compound: CCOc1ccc(-n2ccn3c(SCC(=O)c4ccc(OC)c(OC)c4)nnc3c2=O)cc1
- Inhibition [1]: 21.02%
- Inhibition [2]: 1.32%

Compound: CCOC(=O)c1ccc(NC(=O)Cn2nc3c4sc(N5CCCC5)nc4ncn3c2=O)cc1
- Inhibition [1]: 6.07%
- Inhibition [2]: -11.73%

Compound: Cc1ccc(NC(=O)Cn2nc3c(SC4CCCCC4)nccn3c2=O)c(Br)c1
- Inhibition [1]: 0.51%
- Inhibition [2]: -5.93%

Compound: COc1ccc(C)cc1NC(=O)Cn1nc2cc(C)nc(Nc3ccc(F)cc3)n2c1=O
- Inhibition [1]: -14.69%
- Inhibition [2]: 2.14%

Compound: COc1ccccc1-n1ccn2c(SCC(=O)Nc3ccc(C)c(F)c3)nnc2c1=O
- Inhibition [1]: 12%
- Inhibition [2]: -1.35%

Compound: COc1ccc(Cl)cc1NC(=O)Cn1nc2c3cc(-c4ccc(C)cc4)nn3ccn2c1=O
- Inhibition [1]: 13.21%
- Inhibition [2]: 3.02%

Compound: O=C(Cn1nc2c(N3CCOCC3)nccn2c1=O)NCc1ccc(Cl)cc1
- Inhibition [1]: 9.06%
- Inhibition [2]: 3.48%

Compound: CCOC(=O)c1cccc(NC(=O)Cn2nc3c(Oc4cccc(C)c4C)nccn3c2=O)c1
- Inhibition [1]: -16.27%
- Inhibition [2]: -3.26%

Compound: CCCN(C)c1nccn2c(=O)n(CC(=O)Nc3ccc(OC)c(Cl)c3)nc12
- Inhibition [1]: 16.13%
- Inhibition [2]: -1.22%

— ChEMBL document CHEMBL4513146, “CO-ADD screening of Karazin Kharkiv National University (Ukraine) compounds”
